In the library only some 3.5% were active in any assay of this set; here they are far more common.
MITF primary: inhibitors of human MITF. AlphaScreen MITF homodimerization, bead proximity signal. inhibition, % at 2.6 µM. 650,000 tested, 0.91% active; in the data active = inhibition above about 50%;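 also: 0% = vehicle wells with protein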
GPR151 ag: activates the human receptor GPR151. PathHunter beta-arrestin GPR151 cells, luminescence. AID 1508602. activation, % at 11.2 µM. 650,000 tested, 1% active; in the data active = activation above about 4.9%;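 also: 0% = median of compound wells and 100% = cells with positive control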
TEAD-YAP block: TEAD-YAP interaction inhibition. HEK-TIYL cells, TEAD-Gal4/YAP UAS-luciferase luminescence. inhibition, % at 9.12 µM. 640,000 tested, 1.4% active; in the data active = inhibition above about 32%;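 also: 0% = median of test compound wells and 100% = reference inhibitor wells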
FBW7 act: human FBW7 E3 ligase activation, primary screen; AlphaScreen FBW7–phospho-cyclin E peptide binding, activator screen; 650,000 tested, 0.13% active; normalized activity (activation), % at 26.1 µM; AID 1259310; in the data active = normalized activity above about 1.9%;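 also: purified mutant Fbw7 with reduced substrate affinity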
Target sequence (Q969H0 whole entry, looked up): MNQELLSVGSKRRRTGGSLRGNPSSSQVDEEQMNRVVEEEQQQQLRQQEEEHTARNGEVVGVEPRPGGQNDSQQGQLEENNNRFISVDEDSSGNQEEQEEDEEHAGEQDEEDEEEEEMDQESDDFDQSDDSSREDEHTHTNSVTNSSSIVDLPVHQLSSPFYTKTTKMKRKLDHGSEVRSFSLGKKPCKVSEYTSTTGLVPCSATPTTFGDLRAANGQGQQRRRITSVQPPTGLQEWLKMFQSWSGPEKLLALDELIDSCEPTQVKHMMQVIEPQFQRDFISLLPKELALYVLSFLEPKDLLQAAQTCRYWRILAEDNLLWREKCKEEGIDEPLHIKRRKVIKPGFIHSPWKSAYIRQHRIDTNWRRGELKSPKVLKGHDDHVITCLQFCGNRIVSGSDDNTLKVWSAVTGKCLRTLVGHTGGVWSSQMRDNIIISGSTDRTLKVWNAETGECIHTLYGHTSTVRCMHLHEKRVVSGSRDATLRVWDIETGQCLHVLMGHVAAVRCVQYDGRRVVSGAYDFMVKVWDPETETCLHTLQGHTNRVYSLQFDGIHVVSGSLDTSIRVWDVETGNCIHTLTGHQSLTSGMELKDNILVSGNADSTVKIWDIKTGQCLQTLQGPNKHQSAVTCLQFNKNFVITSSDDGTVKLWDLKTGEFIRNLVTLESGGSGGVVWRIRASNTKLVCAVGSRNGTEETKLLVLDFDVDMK
GPR151 confirm: confirmation of human GPR151 activators; shares compounds with GPR151 ag; AID 1508609; activation, % at 11.2 µM; GPR151 PathHunter beta-arrestin cells, luminescence, 90 min; % of EA-reagent control over plate median; 6,700 tested, under 10 active;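 active = mean percent activation across replicates above the confirmation screen cutoff of 4.91%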
GPR119 counter: counter-screen for GPR151 activators: effect on human GPR119 | shares compounds with GPR151 ag | GPR119 PathHunter beta-arrestin cells, luminescence, 90 min; 0 = compound-well median, 100 = enzyme-acceptor control | activation, % at 11.2 µM | 6,700 tested, 0.3% active | AID 1508611;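 active = mean percent activation in the counterscreen above 29.09%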;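 also: counterscreen on off-target GPR119 to flag nonselective hits from the GPR151 activator screen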
An asterisk follows results filed as active; nt = no result given; ! = not active in a repeat.

SMILES	MITF primary	GPR151 ag	TEAD-YAP block	FBW7 act	GPR151 confirm	GPR119 counter
COCCNC(=O)C1CC(c2ccc(OC)c(OC)c2)=NO1 (stereo not drawn)	-9	0	-2	0	nt	nt
COC(=O)c1nnn(CC(=O)Nc2ccc(Br)cc2)c1C(=O)OC	13	-1	1	0	nt	nt
CCOc1cc(C=O)cc(Br)c1OCC(=O)N(C)C	-4	1	-8	0	nt	nt
Cc1cc2nnc(SCC(=O)N3CCC(C)CC3)n2c(N)n1	3	4.9*	-7	0	1	-1
COC(=O)COc1ccc(-c2nc3ccccc3s2)cc1OC	-7	-2	2	0	nt	nt
Clc1ccccc1C(c1ccccc1)(c1ccccc1)n1ccnc1	-14	6.9*!	0	0	2	-12
O=C(NC(=S)Nc1ncccn1)c1cc2ccccc2oc1=O	2	-1	-8	0	nt	nt
COc1ccc(/C=N/NC(=O)CNC(=O)c2ccccc2Br)cc1	3	-1	0	0	nt	nt
Cc1ccc(NCc2ccccc2O)cc1	12	1	-28	0	nt	nt
COC(=O)c1ccc(COC(=O)CNC(=O)c2ccccc2)cc1	10	1	6	0	nt	nt
CN1CCN(c2nc(NC3CCCCC3)c3ccccc3n2)CC1	-33	12*	4	0	0	18
COc1ccc(C(=O)NC(c2ccc(C)cc2)c2cc(Cl)c3cccnc3c2O)cc1 (stereo not drawn)	15	1	10	0	nt	nt
COC(=O)C1=C(C)NC(C)=C(C(=O)OC)C1c1cccs1	12	-1	10	0	nt	nt
COc1cc2c(cc1NC(=O)c1ccccc1Br)oc1ccccc12	-3	-1	-5	0	nt	nt
COc1ccc(-c2noc(N3CCN(c4ccc(C)cc4)C(C)C3)n2)cc1 (stereo not drawn)	1	5.0*	1	0	-1	-2
COC(=O)c1sc2ccccc2c1NC(=O)c1ccc2ncsc2c1	8	-2	-4	0	nt	nt
CN(C)CCCNc1ccc(S(N)(=O)=O)cc1[N+](=O)[O-]	8	5.7*	2	1	0	3
COc1ccc(CNc2ccc3ncc(-c4ccc(OC)cc4)n3n2)cc1	-14	5.5*	22	0	0	-2
O=C(Nc1ccc([N+](=O)[O-])cc1)c1ccc(N2C(=O)c3ccc([N+](=O)[O-])cc3C2=O)cc1	8	0	-6	0	nt	nt
Cc1cc(C)n2nc(C(F)(F)F)nc2n1	6	0	3	0	nt	nt
COc1ccc(C2(NC(=O)c3cnccn3)CCCC2)cc1	0	1	4	0	nt	nt
O=c1cc(N2CCOCC2)oc2c(-c3ccccc3)cccc12	5	5.4*!	-7	0	0	-6
Cc1c(C(=O)Nc2ccc3c(c2)OCO3)sc2ncn(CC(=O)N3CC(C)CC(C)C3)c(=O)c12 (stereo not drawn)	13	5.0*	6	0	0	1
Cc1ccccc1OCC(=O)NN1CC(O)=C(c2nc(-c3ccc(F)cc3)cs2)C1=N	0	5.6*	7	0	1	0
OC(COc1ccccc1CN1CCCC1)CN1CCc2ccccc2C1 (stereo not drawn)	-8	8.9*	6	0	0	-4
SMILES	MITF primary	GPR151 ag	TEAD-YAP block	FBW7 act	GPR151 confirm	GPR119 counter
COc1cc(NS(=O)(=O)c2ccc(NC(=O)c3cccc(C)c3)cc2)nc(OC)n1	-8	0	-4	0	nt	nt
Cc1nc(CNc2nncc(-c3ccc(Cl)cc3)n2)cs1	0	9.4*	-24	0	-1	3
COc1cc(/C=C2\C(=O)Nc3ccccc32)ccc1OCC(=O)NC(C)c1ccccc1 (stereo not drawn)	41	0	6	0	nt	nt
O=C(Nc1cccnc1)Nc1cccc(F)c1	8	-1	-7	0	nt	nt
COCCCNC(=O)CN(c1ccc(I)cc1)S(C)(=O)=O	12	6.7*	0	0	0	11
Cc1ccc2cc3c(nc2c1C)OCCN(C(=O)c1ccco1)C3	16	5.7*	6	0	0	-5
COc1ccc(/C=N/Nc2ccc3ccccc3n2)c(OC)c1OC	4	-1	-40	0	nt	nt
CCOC(=O)c1c(NC(=O)CSc2nc3ccccc3[nH]2)sc2c1CCCC2	2	6.3*	-24	0	0	0
CCOc1ccc(NC(=O)c2ccc(-c3cccc(Cl)c3C)o2)c([N+](=O)[O-])c1	14	0	2	0	nt	nt
COc1cccc(CC(=O)Nc2nc3ccccc3[nH]2)c1	4	5.6*	-5	0	0	-6
CN(C)c1ccc(/C=N/NC(=O)c2nn(C)cc2[N+](=O)[O-])cc1	-6	0	-15	0	nt	nt
COc1ccc(CCNc2cc(C)nc(Nc3ccc(-n4ccnc4)cc3)n2)cc1	20	5.3*	77*	0	3	54*
Cc1cccc(OCCCN2CCOCC2)c1C	-7	5.1*	9	0	-1	-8
CCSC1=C(C#N)C(c2ccc3c(c2)OCO3)C2=C(CCCC2=O)N1 (stereo not drawn)	16	5.5*	7	0	1	0
CC(C)NC(=O)c1cccc2nc3ccccc3nc12	9	1	13	0	nt	nt
CC1CCN(c2nc3c(c(=O)[nH]2)CCN(Cc2cccc4nccnc24)C3)CC1	-6	7.4*	5	0	1	6
CCNC(=O)C(Cc1ccc([N+](=O)[O-])cc1)NC(=O)OCc1ccccc1 (stereo not drawn)	-2	5.6*	-11	0	0	6
COc1ccc(OC)c(CNCc2ccco2)c1	4	1	4	0	nt	nt
NC(=O)c1oc2ccccc2c1NC(=O)c1ccc2ccccc2c1	2	2	-3	0	nt	nt
CC(=O)c1cccc(S(=O)(=O)NCC(F)(F)F)c1	-11	5.5*	-3	0	-1	6
O=C(Oc1ccc([N+](=O)[O-])cc1[N+](=O)[O-])c1ccc(F)cc1	-14	1	-3	0	nt	nt
CC1Cc2ccccc2N1C(=O)c1ccc2c(c1)OCO2 (stereo not drawn)	2	0	7	0	nt	nt
Cc1ccc(C(=O)Nn2c(-c3ccc(Br)cc3)nc3ccccc3c2=O)cc1C	7	0	7	0	nt	nt
CNc1cc([N+](=O)[O-])ccc1N/C=C\C(=O)c1ccc(OC)cc1OC	16	5.8*	-20	0	0	-1
COc1cc(C2C(C#N)=C(N)N(c3cccc([N+](=O)[O-])c3)C3=C2C(=O)CCC3)cc(OC)c1OC (stereo not drawn)	1	0	3	0	nt	nt
O=C1NC(=O)N(CCC2=CCCCC2)C1=O	-7	10*	-1	0	0	-4
O=C(CSc1nnc(CNC(=O)c2ccccc2)o1)NCc1ccco1	8	7.8*	2	0	1	4

Screening results from PubChem.
